Assay results taken from PubChem BioAssay AID1508600 (Functional Genomics Laboratory (NCATS/FGL), 2020).
The campaign covered roughly 53,000 sequences. About 3,700 (7%) were called active. The sample as a whole holds a higher share of actives than the screen did. A number with no mark means an inactive call.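 How the source made its calls: active means gene knockdowns whose robust z-score for IL-1 alpha signal is at least 2 or at most -2, so actives lie on both sides; inactive means the rest.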

Test: Components of the Cytosolic LPS Sensing Pathway: Gene Identification via Genome-wide siRNA Screen
Conditions: RAW264.7 macrophages, IL-1a HTRF, actives lie on both sides, screened at 100 nM (by protocol), cells primed 5 h with Pam3CSK4 first
Description: Non-canonical inflammasome activation by cytosolic LPS is a critical component of the host response to Gram-negative bacterial infection, however we lack a comprehensive understanding of the cellular processes that control this pathway. Here we describe a genome-wide siRNA screen to identify genes regulating the mouse macrophage IL-1 alpha response to cytosolic LPS.
RAW264.7 cells were maintained in complete DMEM media, comprising DMEM with 4.5 g/L glucose, 10% FBS (Gemini Bio-Products, West Sacramento, CA), 2 mM Glutamine (Lonza) and 20 mM HEPES (Lonza), hereafter complete DMEM.
The RNAi screen was conducted in 384-well format using the Ambion Silencer Mouse Genome siRNA Library (#4391425), which consists of three unique, nonoverlapping, nonpooled siRNAs for each of 17,000 gene targets. siRNA reagents ([…]) were stamped into 384-well white flat-bottom microplates (Corning, 3570) using a Velocity11 VPrep liquid handling system (Agilent) integrated into a BioCel robotic platform (Agilent) in columns 1-22, leaving columns 23-24 empty for negative (Ambion, Negative control #1) and positive (mouse Casp4) controls, respectively. The median value of each plate's negative control column was used to normalize sample wells, and the positive control was used to assess transfection efficiency and assay performance.
Lipofectamine RNAiMAX Transfection Reagent ([…]; Invitrogen) was added in […] serum-free, antibiotic-free media to plate wells using a Thermo Scientific Matrix WellMate and Microplate Stacker. Plates were incubated for 45 min at room temperature to allow for the sufficient formation of siRNA-lipid complexes. Cells were seeded at a density of 1x10^4 cells per well in 20 microL media containing 20% (vol/vol) FBS without antibiotics. The final concentration of siRNA in each well was 100 nM. Cells were cultured for 48h at 37 degrees C in 5% CO2 before addition of […] of TLR ligand Pam3CSK4 for 5 hours. The medium was then removed, replaced with […] growth media and cell were transfected with […] of LipidA and TransIT-TKO (Mirus) for 24 hour. At the end of the LipidA treatment, […] of supernatant was transferred to a 384 Greiner Bio-one non-binding low volume plate and […] of IL-1a HTRF reagent (Cisbio, 62MIL1APEH) was added and incubated at room temperature overnight. The plates were read on an EnVision plate reader (PerkinElmer). Cell viability was measured by adding 20ul Cell Titer Glo to the original plate and running a luminescence read on the EnVision. The quantified IL-1a signal for each siRNA gene-targeted well was divided by the median of the negative control wells and multiplied by 100 to achieve a negative control normalized value for each well/siRNA. This normalized value was then used to generate a robust z-score by first taking the log of each value and then by subtracting the median and dividing by the […].
Sequence GGUGCUGGUGGAUGAACUATT against Nags has a z-score of -1.5.
Work on GUUGGUAGAUUCAGUUUUCTT against Vmn1r89 yielded a z-score of 1.88.
In the case of CGAGAUGUCCCAGAAUCAUTT against Wdr75, the z-score is reported as -2.26 (active).
Sequence GGUAAGUUAAAUGAUGACATT against Ccdc148 has a z-score of -0.896.
GGACUAUUCUGAGAAUCCCTT against Olfr821 gave a z-score of -1.69.
Work on GGCUUUUGAUGAGGUAAAATT against Plekho2 yielded a z-score of -1.12.
For GCAAUGGUUUCGGCUACGATT against Hoxb3, the z-score was 2.18 (active).
GCCUCAAUAAAUUGUCAGCTT against Slc25a17 gave a z-score of -0.0131.
Work on GUGUAGCUCUUCACAGUUATT against Fgf2os yielded a z-score of 0.673.
With GGUUUUAUGAGAAAGCAGATT against Ogfod1 the z-score was 0.0298.
GGUUCGAGUCUCUUACUCUTT against Pou4f3 showed a z-score of -0.574.
Work on GGACCAGGGCAAAAUAUGATT against Pate6 yielded a z-score of 0.727.
GCUCAAAUAACUCCACCACTT against Pola1 gave a z-score of -1.73.
Sequence GGUGAUUGCUGAAGACGAGTT against Fbxw8 has a z-score of -0.172.
CGUGGAUAAAGAUAACCCGTT against Znrd2 showed a z-score of -0.117.
GGGACCCAAGGAUAUGAAUTT against Rbsn showed a z-score of 0.6.
With GGAAGACGAAGAGUUUGGATT against Aqp5 the z-score was 2.37 (active).
With GGUUAGAGGAAAGGUUUAUTT against Htr1f the z-score was 5.07 (active).
For GGCAGAUCUAUUUAUGGUATT against Ccer1, the z-score was 0.229.
For CCUAUAAGUGAACUGUGAUTT against Aig1, the z-score was -0.71.
“GGACAUAUAGCUGAUUUCUTT against Ctdsp2” gave a z-score of 1.97.
GGCGCAAGUUUGAUUUUGATT against Gigyf1 gave a z-score of 1.23.
For GCUGCUCAAUCGGAAAUACTT against Clk1, the z-score was -2.06 (active).
For GGAUGACUGUAUCUGUACUTT against Ttc3, the z-score was 0.0197.
In the case of GGUGACACACUAGUAGACUTT against Sclt1, the z-score is reported as 3.47 (active).
In the case of GCUACUGGUUGGGUUGAAGTT against Tbcd, the z-score is reported as 1.47.
With GGAUCUUGAAGAUAAGAGCTT against 1810009A15Rik the z-score was -0.599.
GGGUUGACCACUAUUUCUGTT against Olfr1338 gave a z-score of -1.06.
Work on GGCUGACCUUCUGUGCUGATT against Olfr876 yielded a z-score of -0.98.
In the case of CGUGGUCAUCUGGUAUGAGTT against Zfp653, the z-score is reported as 2.53 (active).
CAAAGCCACCUCGCCCUAUTT against Nkx2-6 gave a z-score of -0.0586.
Work on GGUUUUUCUAACUUUGGUCTT against Cdcp2 yielded a z-score of -0.0176.
For CCUCAGCAAAUAUAUGGCATT against Ccdc7b, the z-score was 0.0117.
With GGAGUUGUAGUGAGGGUCATT against Fcgbp the z-score was -0.971.
In the case of CCAGUGAUAACUCUCUUGUTT against A830039N20Rik, the z-score is reported as 1.23.
GGACUGUACAGUGGCAUUATT against Cd70 showed a z-score of -1.69.
Work on CGUUGGAUCUUGAUAAAACTT against Lpar2 yielded a z-score of 0.179.
For GGGCAUUGGUGACUUUGAATT against Hrob, the z-score was -2.11 (active).
Sequence GGGAAUUAUGGGCUUACCGTT against 4931414P19Rik has a z-score of -0.414.
For GCCUCAUCGUCAUCGCCAATT against Gpbar1, the z-score was -0.897.
With CCGUGAUCUUAAACCCUCUTT against Mapk7 the z-score was -0.988.
For GGAGAUUGAGAACACAAGCTT against Hipk2, the z-score was 2.37 (active).
Sequence GGCAAUGUUUACAAGUUCCTT against Ralgps1 has a z-score of 0.491.
With GGUAUCAGUAGCUGAUGUGTT against Pde8a the z-score was 1.36.
GGCCAGAAAGGCAGCAAAGTT against Msgn1 showed a z-score of -1.03.
For GGAAAGAUCAUGGACAAGUTT against Dtna, the z-score was 2.06 (active).
With GGACUACUUUAAGGAUUGGTT against Tfip11 the z-score was -2.97 (active).
For GGUGGAGUUUAAACUUACATT against Atp4b, the z-score was 5.64 (active).
For “GGGUCCUCUUUAAAAGGCUTT against Smc6”, the z-score was -1.1.
In the case of GCUUAGACAACGACAUUUCTT against Mcoln3, the z-score is reported as 2.04 (active).
Work on GCAAUGGUUGAAGAAAUUUTT against Tnip3 yielded a z-score of 0.69.
GGAAGAGAAUAGAUCCUAUTT against Zbtb8a showed a z-score of -0.388.
Sequence GUGGAAAUUAAUCUGGGUUTT against Tmem191c has a z-score of 0.394.
For GCAGCAGUGAAAUAGCUUCTT against Eya1, the z-score was -0.643.
For GCUCACCCAACAAUAUCCATT against Slc17a8, the z-score was -0.881.
For GGGUGUAGUCCUGAAAGUATT against Arpc5l, the z-score was 2.45 (active).
With GCAGACGACAAGUUCUACATT against Tbcb the z-score was -0.666.
GGAAAUAUUGAUGCUGCUGTT against Ttc39a gave a z-score of 1.09.
In the case of GGUCAUUAUUGUCAUCUACTT against Tmem9, the z-score is reported as -0.323.
For GGUCUAUGUACUGUCCUGATT against Otop2, the z-score was 0.0413.
In the case of GGAAAAAGCUCAAAGGCGATT against Gap43, the z-score is reported as -0.216.
With GGUCGUGUACAAGUACAUATT against Mrps24 the z-score was 2.24 (active).
For GGAGAAGCAAAACUUUUAATT against Snrpa1, the z-score was -2.87 (active).
For GCACUAUCCACAUGCACAUTT against Olfr1281, the z-score was 0.469.
GGCCUUGCACUUCAGUUUCTT against Mfsd4b1 showed a z-score of -0.436.
With GGGACAAGGACUUUAAAAATT against Scamp2 the z-score was 0.566.
With GGAAUGGUUUGGUGAGUUUTT against Pramel1 the z-score was 0.859.
GGCAGAAAAGAUAGCAUCUTT against Cops4 showed a z-score of 0.413.
GGGUGAAAGCUGACUUUAATT against Rnh1 showed a z-score of -1.57.
GCUCCUCCAGAUACAUGCUTT against Tbrg1 showed a z-score of -0.741.
GGAGGAAAAACAGUGCAGATT against Smchd1 gave a z-score of -1.54.
In the case of GGUGUUGAACAAAUUAACUTT against Pprc1, the z-score is reported as 0.508.
With CCUAUGGUGCUCUUAUAAATT against Dpp6 the z-score was -0.178.
In the case of GGUCAUUGAAAACUGUGCGTT against Sardh, the z-score is reported as -1.04.
Sequence GGUACUGUCGGUAUCCCACTT against Gcc1 has a z-score of -1.62.
“GCCUUACAAUUUGUUCUACTT against Dsc1” showed a z-score of 1.
GGACAAAGUGAAUUAUAGCTT against Tmem123 gave a z-score of 1.12.
Work on GGGACAGUUAGUCAGUAAGTT against Pus7l yielded a z-score of 0.196.
Sequence GGUGCUUCCAGAAUCUUUATT against Epha5 has a z-score of 0.517.
With GGUUUGGUGUCAGGUGACATT against Olfr1181 the z-score was -2.05 (active).
Work on GCAAAUACUCAAGUUCAGATT against Cpt1b yielded a z-score of 0.382.
In the case of CCUAUUGUAGCAAGUUACATT against H3c7, the z-score is reported as 1.15.
For GGUGCCCAUGCUUGUAGGATT against Cstdc1, the z-score was 2.03 (active).
Sequence GGCAACUAAGGCUAAGAAGTT against H1f4 has a z-score of -1.89.
For GGAAAUGAGUGAAGAUGAATT against Cdk11b, the z-score was -0.186.
With CGAUGGUCGAAGGAUUGUCTT against Tnfsf4 the z-score was -0.837.
GGACAUGGCUUUAUAACCUTT against Dcdc5 gave a z-score of 0.256.
Sequence CCUGACAUUCUUUAAUCCATT against Synb has a z-score of 0.6.
For UCGAGUGAAGCAGUCUCCATT against Fam189a1, the z-score was -2.13 (active).
GGAAAAACUCUUCUUCACGTT against Nphs1 gave a z-score of -0.0272.
In the case of GGAUCUAUAAGGACUACAUTT against Bmp7, the z-score is reported as 4.01 (active).
With GGCAUCUUCAUCAAGGAUUTT against Sf3a1 the z-score was -1.1.
Work on GGCAAAAGAAUCGUUCUCATT against Ppat yielded a z-score of -0.848.
With GGGAAAAUGGAAAAUACAUTT against Emc3 the z-score was 2.59 (active).
For GGAUUUUACAUUUCUACACTT against Tmprss15, the z-score was 2.14 (active).
For GCAUUAUAAAAAGGUUCCGTT against Atp2b1, the z-score was 1.81.
GGUAGAGGUUAUAUAGGCATT against Ms4a6d showed a z-score of 0.282.
With GGAUAAAGCAUCAGACAAATT against Hmgn1 the z-score was -0.202.
With GGACGACUGGAAGUUUUCUTT against 5830411N06Rik the z-score was 3.95 (active).
For GGAAAAAGUGCAUUUAUGUTT against Prpf40a, the z-score was -1.16.
GGAACACUGGGAACGUAUCTT against Ifnk gave a z-score of 0.00139.
For GGCCUUAGAACAAGGAAUATT against Cdk7, the z-score was -0.769.
For GGAGGAUAAGGAUACAGUATT against Cspg5, the z-score was 2.27 (active).
Sequence GCGGAUGAUCAAGAAUCGATT against Atf6b has a z-score of -0.421.
GGUCAUGCACACUCGAAAUTT against Mrpl54 showed a z-score of 0.831.
For GCACAAGCGUGGAACACAUTT against Dctn2, the z-score was 0.702.
Sequence GGAGCAAUUGAGAAAGAAGTT against Moap1 has a z-score of 0.508.
Work on GGUAGAGCAUCAGUAUCUATT against Tex16 yielded a z-score of -0.47.
